# Reference: ChEMBL document CHEMBL3433997, “St. Jude Leishmania screening dataset” (2016)
# Key:
# Type in all cases: functional
# [1] = target: Solute carrier family 2, facilitated glucose transporter member 1 (Homo sapiens) (UniProt P11166); experiment: ST_JUDE_LEISH: Cytotoxicity at 2uM final concentration against transgenic Leishmania Mexicana promastigotes LmGLUT1 that are glucose transport deficient and complemented with the human glucose transporter GLUT1. Activity is measured by DNA content using SYBR green in vitro
# [2] = target: Hexose transporter 1 (Plasmodium falciparum) (UniProt O97467); experiment: ST_JUDE_LEISH: Cytotoxicity at 2uM final concentration against transgenic Leishmania Mexicana promastigotes LmPfHT that are glucose transport deficient and complemented with the Plasmodium falciparum hexose transporter. Activity is measured by DNA content using SYBR green in vitro
# [3] = target: Glucose transporter (Leishmania mexicana) (UniProt O61059); experiment: ST_JUDE_LEISH: Cytotoxicity at 2uM final concentration against transgenic Leishmania Mexicana promastigotes LmGT2 that are glucose transport deficient and complemented with the L. Mexicana glucose transporter 2. Activity is measured by DNA content using SYBR green in vitro
# Solute carrier family 2, facilitated glucose transporter member 1 (Homo sapiens), sequence (P11166 whole entry): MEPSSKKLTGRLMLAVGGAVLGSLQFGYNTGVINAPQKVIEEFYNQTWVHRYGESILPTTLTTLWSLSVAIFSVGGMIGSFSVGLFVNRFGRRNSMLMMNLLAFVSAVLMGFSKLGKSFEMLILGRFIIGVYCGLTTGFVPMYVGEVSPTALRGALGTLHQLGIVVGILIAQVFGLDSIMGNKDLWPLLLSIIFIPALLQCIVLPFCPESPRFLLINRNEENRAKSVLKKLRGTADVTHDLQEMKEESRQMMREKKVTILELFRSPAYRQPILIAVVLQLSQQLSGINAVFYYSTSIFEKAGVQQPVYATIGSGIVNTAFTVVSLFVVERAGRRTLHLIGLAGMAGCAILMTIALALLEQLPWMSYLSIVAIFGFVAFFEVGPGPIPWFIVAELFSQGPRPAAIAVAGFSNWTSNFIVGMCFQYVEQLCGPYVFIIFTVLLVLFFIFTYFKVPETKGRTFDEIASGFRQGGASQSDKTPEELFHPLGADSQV
SMILES,inhibition [1],inhibition [2],inhibition [3]
CCOc1ccc2c(=NN=Cc3cccc(F)c3)cc(C)[nH]c2c1,6%,1.08%,2.7%
CCCOC(=O)C1=C(C)NC2=C(C(=O)CC(c3ccc(OC)c(OC)c3)C2)C1c1cccc(O)c1 (stereo unspecified),8.78%,9.73%,8.46%
O=C(Nc1cccc(-c2ccc(-c3nc4cc(F)ccc4[nH]3)cc2)c1)c1cccnc1,7.59%,7.21%,6.47%
CC1CCN(c2nc(C(=O)Nc3ccc(F)cc3C(F)(F)F)c(C(C)C)s2)CC1,1.3%,2.16%,2.29%
COc1ccc(Cl)cc1-c1nc(C(=O)NCCN2CCCCC2)c(C)s1,1.59%,2.9%,5.49%
FC(F)(F)c1ccc(-c2ccc(CNC3CCN(CCN4CCOCC4)CC3)cc2)cc1,1.09%,0.81%,3.26%
COc1ccc2ncc(F)c([C@@H](O)CN3CCC(NCc4cc5c(cn4)OCS5)CC3)c2c1,5.71%,1.41%,4.52%
Cc1cc(N2CCCC2)nc(Nc2ccc(NC(=O)c3cccc(F)c3)cc2)n1,33.5%,14.7%,16.2%
CN1CCN(c2cccc(NC(=O)c3ccc(-c4ccc(C#N)cc4)cc3)c2)CC1,8.25%,3.32%,5.96%
CC1(C)CC(NC(=O)NC2CCN(Cc3ccccc3)CC2)CC(C)(CNC(=O)NC2CCN(Cc3ccccc3)CC2)C1 (stereo unspecified),5.31%,5.93%,1.3%
Cc1cc(-c2ccc(CNCCc3cccs3)cc2)ccc1S(=O)(=O)NCc1ccccc1,13%,17.3%,8.49%
O=C(NCCCCN1CC=C(c2ccc3c(c2OCC2CC2)CCCC3)CC1)c1ccc(-c2ccc(C(F)(F)F)cc2)cc1,5.41%,5.39%,5.23%
COc1ccc(Nc2nc(=Nc3ccccc3)nc(NN=Cc3cc(Cl)ccc3O)[nH]2)cc1,1.37%,2.04%,1.08%
CC(C)(C)c1ccc(/C=C/C(=O)NCCCCCN2CCC(c3c[nH]c4ccccc34)CC2)cc1,4.78%,4.13%,-1.25%
Cc1cc(NC(=O)c2cc(Br)ccc2Cl)n(-c2nc(C)c(C)c(=O)[nH]2)n1,-1.92%,-1.98%,-4.55%
CC1(C)OC[C@]2(C)[C@@H](CC[C@]3(C)C4=CC(=O)CCC4CC[C@@H]23)O1 (stereo partly specified),0.57%,1.6%,2.59%

SMILES,inhibition [1],inhibition [2],inhibition [3]
Oc1ccccc1Nc1nc(NCc2ccco2)c2ccccc2n1,15.3%,13.6%,4.56%
CCOc1ccc(-c2cc3nc(C4CCNCC4)c(C(=O)Nc4ccc(C)cc4Cl)cn3n2)cc1,4.75%,-0.08%,1.29%
COc1ccc2nccc([C@@H](O)CN3CCC(NC(=O)C(c4cc5ccccc5o4)N4CCN(C(c5ccccc5)c5ccccc5)CC4)CC3)c2c1 (stereo partly specified),3.01%,1.55%,1.41%
CN(C)c1ccc(CN2CCCCC(NC(=O)c3cc(-c4ccccc4F)cs3)C2)cc1 (stereo unspecified),-0.57%,-0.62%,-7.76%
Cc1[nH]c(C)c(-c2ccc(CCc3cccc(C(F)(F)F)c3)nc2)c(=O)c1Cl,2.83%,2.18%,0.88%
CC1CN(c2ccc(NC(=O)c3ccc(F)cc3)cc2)CCN1Cc1cccc(F)c1 (stereo unspecified),3.88%,2.84%,4.01%
CC(=O)Nc1ccc(Cl)c(Cl)c1,-0.84%,0.05%,-0.72%
CCCN1CCC2(CC1)NC(C(=O)NCCC(C)C)Cc1c2[nH]c2cc(Cl)ccc12 (stereo unspecified),6.25%,6.94%,2.82%
Cc1noc(C)c1-c1cccc(CNCc2ccc(-c3ccc(-c4nc5cc(C(F)(F)F)ccc5[nH]4)cc3)cc2)c1,5.36%,4.54%,4.2%
CC(C)N1CCN(C(CN2CCN(CCCOc3cccc4ccccc34)CC2)c2ccc(F)cc2)CC1 (stereo unspecified),-1.68%,0.92%,4.19%
CCc1ccc(NC(=O)c2ccc(CN3CCCN(Cc4cccs4)CC3)cc2)cc1,13.8%,12.6%,14.9%
COc1cc2nc(N3CCN(c4nc(N)c5cc(OC)c(OC)cc5n4)CC3)nc(N)c2cc1OC,5.24%,4.56%,4.05%
Cc1cc(C)c2oc(-c3cccc(NC(=O)c4ccc([N+](=O)[O-])o4)c3C)nc2c1,11.4%,10.4%,1.45%
NS(=O)(=O)c1cccc(Nc2nc(N[C@@H]3CCNC3)nc3cc[nH]c(=O)c23)c1,4.84%,2.08%,-3%
N#Cc1cccc(NC(=O)Nc2cccc(-c3cccc(-c4nc5ccccc5[nH]4)c3)c2)c1,5.25%,5.22%,3.75%
COc1cc(NC(=O)NC(CCN2CCC3(CCc4ccccc43)CC2)c2ccc(Cl)c(Cl)c2)cc(OC)c1OC (stereo unspecified),0.41%,0.09%,-3.62%
